Source: PubChem BioAssay (National Center for Advancing Translational Sciences (NCATS))
The list is not random: actives were taken first. Their share in the collection is about 3.8%.
A549 tox – counter-screen for Nrf2 inhibitors: cytotoxicity in A549 cells | Potency, µM (top dose mostly 46 µM), without a hit: top-dose activity change, negative = cytotoxicity, actives largely listed as inhibitors | A549 ARE-Fluc cells, CellTiter-Fluor viability, 18-24 h | hit rate 0.16% among 390,000; note: % is set by controls: 0 for no effect and ±100 for the full control effect
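Cytotoxicity counterscreen: CellTiter-Fluor fluorescence was measured in A549 ARE_Fluc cells after 18-24 h of compound exposure in a concentration series. The subsequent BugLite luminescent read reports ARE-luciferase activity.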
Nrf2 ARE act – Nrf2 pathway activation; AREc32 ARE-luciferase reporter (MCF7-derived line), luminescence, 24 h; Potency, µM (highest dose often 46.1 µM), for inactives: top-dose activation, actives largely listed as activators; hit rate 0.31% among 410,000; AID 624171; note: % of control where 0% means no effect; nearly all actives have a fitted effect of over 65% in size
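Luminescent ARE reporter assay in AREc32_Fluc cells: overnight plating at 37 deg C, 24 hr compound incubation, Steady-Glo added, 30 min RT before reading.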
ELG1 DNA repair – ELG1-dependent DNA repair inhibition; HEK293T ELG1-luciferase reporter, luminescence, 16 h; DNA damage induced by 5-fluorouridine; Potency, µM (titrated, usually from 46.1 µM), for inactives: at the top dose activity change, negative = inhibition, usual class: inhibitors; hit rate 2.3% among 330,000; note: % is set by controls: 0 for no effect and ±100 for the full control effect; nearly all actives have a fitted effect of over 55% in size
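Reporter activity after DNA damage by 5-fluorouridine is monitored. Compound-treated cells incubate 16 hr at 37 °C, then ONE-Glo is added for 30 min before luminescence reading.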
IDH1 R132H inh – human IDH1 R132H inhibition; O75874; IDH1-R132H enzyme, NADPH consumption, diaphorase/resazurin fluorescence; Potency, µM (top dose mostly 76.6 µM), for the others: at the top dose activity change, negative = inhibition, actives largely listed as inhibitors; hit rate 0.093% among 390,000; AID 602179; note: % is set by controls: 0 for no effect and ±100 for the full control effect; nearly all actives have a fitted effect of over 65% in size
Target sequence (O75874 whole entry R132H, stated change not applied): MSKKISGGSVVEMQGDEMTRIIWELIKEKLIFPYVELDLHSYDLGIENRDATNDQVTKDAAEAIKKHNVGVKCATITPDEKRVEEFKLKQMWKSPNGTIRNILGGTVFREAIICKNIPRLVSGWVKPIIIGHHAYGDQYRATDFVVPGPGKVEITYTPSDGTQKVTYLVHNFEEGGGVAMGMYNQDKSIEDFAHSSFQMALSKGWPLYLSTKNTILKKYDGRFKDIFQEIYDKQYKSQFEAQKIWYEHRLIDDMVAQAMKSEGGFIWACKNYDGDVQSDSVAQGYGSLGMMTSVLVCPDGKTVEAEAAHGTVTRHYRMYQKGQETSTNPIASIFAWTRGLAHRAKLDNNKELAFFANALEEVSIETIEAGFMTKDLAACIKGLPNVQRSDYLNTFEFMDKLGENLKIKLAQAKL
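IDH1-R132H (0.5 ug/mL dispensed) in pH 7.5 Tris buffer was preincubated 30 min with compound, then given a substrate mix of 0.016 mM NADPH and 2 mM alpha-KG for 80 min at room temperature; remaining NADPH was read by diaphorase/resazurin fluorescence.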
Nrf2 block – inhibitors of Nrf2 signaling; A549 ARE-Fluc reporter, luciferase luminescence, 18-24 h; Potency, µM (series often up to 46 µM), inactives show at the top dose activity change, negative = inhibition, hits mostly inhibitors; hit rate 2.1% among 360,000; note: % is set by controls: 0 for no effect and ±100 for the full control effect; nearly all actives have a fitted effect of over 60% in size
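A549 ARE_Fluc cells (5000/well, 5% FBS OPTI-MEM) pre-incubated 2 h, then treated with compounds 18-24 h at 37C/5% CO2 in concentration-response. CellTiter-Fluor viability read first; BugLite luciferase luminescence after 15 min at room temperature gives Nrf2 activity.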
* hit, by the source's call; ? = inconclusive; nt = no result given; [ ] = another dose, or the depositor's remark. Calls come from the whole dose curve; as a rule, active = well fitted curve in the direction sought with a large enough effect; inconclusive = small, poorly fitted or top-dose-only effect, or another doubt; inactive = no such curve, though single readings can be large; an effect the other way counts as inactive or inconclusive. Potency is the fitted concentration of half-maximal effect.

SMILES	A549 tox	Nrf2 ARE act	ELG1 DNA repair	IDH1 R132H inh	Nrf2 block
CC(C)(C)C(=O)NC(=S)NNC(=O)c1sc2ccccc2c1Cl	?	-0.7%	?	-8.4%	5.8µM*
c1ccc(-c2nnc(-c3c[nH]c4ccccc34)nc2-c2ccccc2)cc1	-16.4%	0.1%	23.1µM*	0.3%	?
Nn1c(COc2ccccc2F)nnc1SCC(=O)NC1CCS(=O)(=O)C1 (stereo not drawn)	-9.4%	-0.4%	10.7%	1.5%	-0.2%
CCOc1nc(Nc2ccc(OC)c(Cl)c2)nc(N2CCN(c3ccc(OC)cc3)CC2)n1	-7.2%	5.1%	18.4µM*	0.0%	nt
O=C(Nc1ccc(N2CCOCC2)cc1)c1cccc(S(=O)(=O)N2CCCCC2)c1	-12.9%	-0.3%	16.4µM*	2.2%	20.6µM*
CCC(CC)C(=O)Nc1ccccc1C(=O)OCc1cc(=O)n2nc(C3CCCCC3)sc2n1	-2.1%	-0.5%	nt	-17.7%	nt
O=C(CCl)N1N=C(c2cccs2)CC1c1ccco1 (stereo not drawn)	-14.5%	14.3%	23.1µM*	-3.8%	?
O=S(=O)(Nc1cccc2ccccc12)c1cccc2ccccc12	-24.1%	nt	nt	nt	18.4µM*
O=C(Cc1ccc(S(=O)(=O)N2CCOCC2)s1)Nc1cc(C(F)(F)F)cc(C(F)(F)F)c1	-16.6%	0.2%	20.6µM*	-1.1%	?
O=C(Nc1ccc(F)cc1)c1ccc(CN2CCc3ccccc3C2)cc1	-0.7%	2.9%	-23.4%	-9.8%	5.8µM*
CCOc1ccc(S(=O)(=O)N2CCC(C(=O)NCc3ccccc3CN3CCCC3)CC2)cc1	-2.0%	-0.1%	4.6%	-2.4%	14.2%
COc1cccc(-c2nc(CS(=O)(=O)CC(=O)NCCc3cc(OC)ccc3OC)c(C)o2)c1	-14.1%	2.2%	20.6µM*	-3.2%	?
COc1ccc(NC(=O)CSc2nnc(-c3ccccc3Cl)n2Cc2ccco2)c(OC)c1	-0.4%	2.5%	?	7.5%	-3.3%
Cc1ccc(-c2onc(C)c2C)cc1S(=O)(=O)NCc1cccs1	0.6%	0.3%	nt	6.7%	-7.5%
COC(=O)c1cc(C)ccc1/C=C1/Cc2c(C)cc(C)cc2C1=O	-1.8%	1.0%	nt	5.1%	6.0%
Cc1cccc(C)c1OCc1nc2ccccc2c(=O)n1/N=C/c1c[nH]c2ccccc12	?	-0.6%	8.2µM*	6.5%	?
Cc1cccc(Cn2c(=O)n(-c3ccccc3C)c(=O)c3c2c2cc(C)ccc2n3C)c1	-1.5%	-0.2%	nt	-4.6%	28.5%
CCC1CCCCN1C(=O)CCS(=O)(=O)c1cc2c(cc1C)NC(=O)CO2 (stereo not drawn)	1.3%	-1.6%	nt	-2.5%	?
COc1ccc(Cn2nnnc2C(c2ccccn2)N2CCN(c3ccc(O)cc3)CC2)cc1 (stereo not drawn)	-0.5%	nt	nt	nt	-16.8%
Cc1ccc(C(=O)NCCn2c(N)c(C#N)c3nc4ccccc4nc32)cc1	16.1%	-0.2%	-2.3%	8.7%	-24.6%
CS(=O)(=O)N(CC(=O)N/N=C/c1ccco1)c1ccccc1Br	0.2%	2.9%[9.22 µM]	1.1%	6.7%	3.4%
COc1ccc2ncnc(NCc3cccs3)c2c1-c1ccc2c(c1)OCO2	-18.8%	nt	nt	nt	?
O=C(CN1c2cccc3cccc(c23)S1(=O)=O)Nc1ccc(F)c(F)c1F	-1.6%	5.4%	23.1µM*	1.5%	-20.6%
O=[N+]([O-])c1cc(S(=O)(=O)Nc2ccccc2)ccc1Nc1ccccc1	?	7.1%	nt	16.7%	25.9µM*
Cc1ccc(NS(=O)(=O)c2cc3c(cc2Cl)CCC(=O)N3)cc1Cl	9.0%	nt	nt	nt	-0.2%
COc1ccccc1N1CCN(c2ncc(C(=O)N3CCN(c4cccc(Cl)c4)CC3)c3ccccc23)CC1	-5.4%	0.2%	5.17µM*	-2.4%	?
O=[N+]([O-])c1ccc(O)c(/C=N/Nc2ccccn2)c1	14.6µM*	5.3%	?	6.9%	?
Cc1noc(C)c1COC(=O)c1ccccc1Sc1ccccc1C#N	-10.5%	0.1%	23.1µM*	10.3%	18.4µM*
